Experimental findings from PubChem BioAssay AID1508622 (National Center for Advancing Translational Sciences (NCATS), 2021) are described below.

Structures are written as SMILES. Unmarked numbers belong to inactive results. The call rests on the fitted dose curve; in most records, active means well fitted activation curve with a large enough effect; inconclusive means small, poorly fitted or top-dose-only effect; inactive means no such curve, though single readings can be large or run the other way.

The nature of the assay: Confirmatory qHTS for Identification of Small Molecule Activators of Huntingtin-Antisense Promoter Activity. Particulars: HEK293 HTT-AS promoter firefly luciferase reporter, 24 h; series mostly up to 57.5 µM; activity change, positive = activation: at the top concentration. The procedure, abridged:
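Plated reporter HEK293 cells (24 h) received library compounds at up to 57.5 uM final or 50 uM PTC124, incubated 24 h at 37C; firefly luciferase luminescence was then recorded with Dual-Glo reagent.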
Background: Quantitative high-throughput screening tests each substance at several concentrations.
In the case of `COc1ccc(CCNC(=O)c2ccc3c(c2)CCN3S(=O)(=O)c2ccc(C)cc2)cc1`, the “activity change, positive = activation” value was -11.2%. The figure for `O=C(NCC(c1ccc2c(c1)OCO2)N1CCN(c2ccccc2)CC1)c1ccc(F)c(F)c1` (centres undefined) is -34.9%; for `CCc1cccc(C)c1NC(=O)COCc1cc(-c2ccc3c(c2)OCO3)on1` it is -92%; for `O=C(Nc1cccc(C(F)(F)F)c1)C1CCCN1S(=O)(=O)c1cccc2nsnc12` (centres undefined) it is -92.3%.

As to `CCOc1ccc(OC(=O)c2c(-c3ccccc3Cl)noc2C)cc1`, the “activity change, positive = activation” value is -27%. With `COc1ccc(-c2nc3sc(CCNS(=O)(=O)c4ccc(F)c(C)c4)c(C)n3n2)cc1`, the “activity change, positive = activation” value is -26.6%. As for `COc1ccc(C2=CC(c3ccc(F)cc3)n3ncc(C(=O)Nc4ccc(C)cc4)c3N2)cc1` (centres undefined), the “activity change, positive = activation” value was -18.3%. Turning to `O=C(CSc1ccc(-c2ccccn2)nn1)Nc1ccc(F)c(F)c1`, the “activity change, positive = activation” value is -65.4%.

Consider `Cc1cccc(NC(=O)c2c(NC(=O)C(F)(F)F)sc3c2CCCCC3)c1`, for which the “activity change, positive = activation” value is -96.1%. For the molecule `COc1cc(NS(=O)(=O)c2ccc(-c3cc(C)no3)cc2)cc(OC)c1`, the “activity change, positive = activation” value was -94%. The result for `CCOc1ccc(C(=O)NCC(c2ccc3c(c2)OCO3)N2CCN(c3ccccc3F)CC2)cc1` (centres undefined) reads -8.64%; that for `COC(=O)c1c(C)oc2ccc(N(C(=O)c3ccncc3)S(=O)(=O)c3ccc(OC)cc3)cc12`, -94.2%. The figure for `COc1ccc(CN2CCc3c(c(=O)n4ncc(C(=O)N5CCN(c6ccccc6OC)CC5)c4n3C)C2)cc1` is -64.1%; for `COc1ccc(CCNC(=O)c2ccc3nc(Cc4ccccc4)oc3c2)cc1OC` it is -33.4%. For the molecule `COc1ccccc1N1CCN(C(=O)C2CCCN(S(=O)(=O)c3ccc4c(c3)CCCN4C(C)=O)C2)CC1` (centres undefined), the “activity change, positive = activation” value is -55.3%. The result for `CCCCOc1ccc(C(=O)Nc2ccc3c(c2)CCCN3C(=O)c2cccs2)cc1` reads -56.3%. Take `Cc1ccccc1OCC(=O)Nc1ccccc1C(=O)OCc1cc(=O)n2c(C)csc2n1`: the “activity change, positive = activation” value is 29.6%. With `COc1cccc([C@@H](C)NCCCc2ccccc2Cl)c1`, the “activity change, positive = activation” value is -23.4%. On to `COc1ccccc1N1CCN(C(CNC(=O)C(=O)NCc2cccnc2)c2cccnc2)CC1` (centres undefined), for which the “activity change, positive = activation” value is -16.9%. In the case of `Cc1ccc(CN2CCSc3ccc(C(=O)NCC(C)c4ccccc4)cc32)cc1` (centres undefined), the “activity change, positive = activation” value was 7.41%. The result for `Cc1ccc(C)c(NC(=O)Cn2c(-c3nonc3N)nc3ccccc32)c1` reads -5.46%; that for `Cc1ccc2c(c1)N(C(=O)c1ccc(F)cc1)C(C)(C)CC2(C)c1ccccc1` (centres undefined), -66.1%. The result for `O=C(C1CCC(CNS(=O)(=O)c2cccs2)CC1)N1CCN(c2ccc(Cl)cc2)CC1` (centres undefined) reads -53.1%; that for `COCCn1c2c([n+](Cc3cnccn3)c1C)C(=O)c1ccccc1C2=O`, -94%; that for `CC1Cc2cc(S(=O)(=O)N(Cc3ccccc3)C(C)C)ccc2N1C(=O)C1CCC1` (centres undefined), -68.9%. Regarding `CSc1cccc(NC(=O)C2CCN(S(=O)(=O)c3ccc4[nH]c5c(c4c3)CCCCC5)CC2)c1`, the “activity change, positive = activation” value was -16.3%.

With `COc1ccccc1CNC(=O)Cn1c(=O)oc2cc(S(=O)(=O)N3CCC(C)CC3)ccc21`, the “activity change, positive = activation” value was -39.5%.

`Cc1cc(NC(=O)c2cc(Cl)ccc2Cl)ccc1-c1cc2ccccc2oc1=O`: the “activity change, positive = activation” value is -43.5%. The result for `CCOCc1cc(CN2CCN(c3ccccc3OC)CC2)c(O)c2ncccc12` reads -34.5%. The figure for `CCOc1ccccc1CNC(=O)c1cc2c(=O)n(Cc3ccccc3)ccc2nc1C` is -35.4%; for `CCOc1ccc(NC(=O)c2ccc(F)c(S(=O)(=O)N(CC)Cc3ccccc3)c2)cc1` it is -86.7%. Regarding `CC1Cc2cc(S(=O)(=O)NCc3ccccc3Cl)ccc2N1C(=O)C1CCC1` (centres undefined), the “activity change, positive = activation” value is -84.4%. `CCCCN1C(C(=O)c2ccccc2)=C(OC(=O)CC)c2ccccc2S1(=O)=O`: the “activity change, positive = activation” value was -43.1%. Turning to `Cc1ccc2nc(SCc3nc(-c4ccccc4C)no3)[nH]c2c1`, the “activity change, positive = activation” value was -60.4%. For `CCN(CC)c1ccc(NC(=O)c2sc3nc(-c4ccccc4)cn3c2C)cc1`, the “activity change, positive = activation” value is -7.86%. `CCc1ccc(NC(=O)C2CCCN(S(=O)(=O)c3ccc(F)cc3)C2)cc1` (centres undefined): the “activity change, positive = activation” value is -27.7%. The result for `CCN(CC)S(=O)(=O)c1ccc2c(c1)N(CC(=O)N1CCN(c3cccc(C(F)(F)F)c3)CC1)C(=O)CO2` reads -9.43%; that for `COc1cc(Nc2ncc3c(n2)CCN(Cc2cc(F)cc(F)c2)C3)cc(OC)c1`, -15.5%.

As for `COc1cccc(NC(=O)c2oc3ccc(S(=O)(=O)N4CCCCCC4)cc3c2C)c1`, the “activity change, positive = activation” value is -22.1%.
